Spn PMK inh – inhibitors of Streptococcus pneumoniae phosphomevalonate kinase. purified PMK, PK/LDH-coupled NADH absorbance 340 nm. inhibition, % at 10 µM. 65,000 compounds, 0.49% hits. AID 539;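 active = top-ranked compounds by inhibition in the single 10 µM screen, taking a fixed number of the strongest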;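 note: 0% = full reaction with DMSO carrier and 100% = background rate without enzyme reaction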
A340 absorber – compound absorbs light at 340 nm; AID 708; fold change at 10 µM; 65,000 tested, under 10 active; compound absorbance at 340 nm, fold over control;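 active = at 10 µM dose, initial 340 nm absorbance at least 2 fold that of control wells; inactive = change under 2 fold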;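 note: initial absorbance extrapolated from kinetic A340 decline of NADH oxidation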
DPM-DC inhibit – inhibitors of Streptococcus pneumoniae diphosphomevalonate decarboxylase; purified DPM-DC, PK/LDH coupled NADH fluorescence; calls only at 10 µM; 65,000 compounds, 0.49% hits; AID 556;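 active = the 320 compounds with the highest percent inhibition in the single-dose primary screen, excluding strongly autofluorescent ones, cut at about 32% in these data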;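 note: kinetic rate of NADH fluorescence loss reporting ADP formed by the decarboxylase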
MK inhibit – blocks S. pneumoniae mevalonate kinase | purified MK, PK/LDH-coupled NADH absorbance 340 nm | inhibition, % at 10 µM | 65,000 compounds, 0.48% hits | AID 555;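 active = ranked among the strongest by inhibition in the single 10 µM screen, a fixed top-ranked set picked for dose follow-up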
NADH enzymes – blocks coupling enzymes of NAD/NADH assays | coupled PK/LDH NADH assays, four targets | IC50, µM (titrated, usually from 10 µM), for the others: at the highest dose inhibition | 65,000 compounds, 0.02% hits;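 active = single-dose screening hits from any of four coupled enzyme assays that gave an IC50 when retested across doses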;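 note: the DPM-DC format reads NADH fluorescence rather than 340 nm absorbance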
Autofluor 339 – intrinsic fluorescence of library compounds, ex339/em460 – biochemical, MLSMR library, data from DPM-DC assay, artefact control, profiling panel. compound autofluorescence, ex339/em460 nm, NADH buffer; active compounds read high; 1 = no-compound wells, NADH background. fluorescence fold increase at 10 µM. 65,000 compounds, 5.5% hits. AID 709;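 active = at 10 µM, mean starting fluorescence two-fold or more over control wells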;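 note: signal is the first read of a kinetic run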
An asterisk follows results filed as active; i = inactive; x = no result shown; + = active, no number. The list is not random: actives were taken first. Their share in the collection is about 6.5%.

SMILES	Spn PMK inh	A340 absorber	DPM-DC inhibit	MK inhibit	NADH enzymes	Autofluor 339
COc1ccc(C2C(C#N)=C(N)Oc3n[nH]c(C)c32)cc1Cn1nnc2ccccc21 (stereo not given)	24.0	1.05	i	14.0	13.0%	1.12
COCC(=O)NCCNc1nc2ccc(C)cc2cc1C	13.0	1.1	x	0.0	7.0%	3.52*
COC(=O)C1=C(C)NC2=C(C(=O)CCC2)C1c1cccs1 (stereo not given)	4.0	1.06	i	3.0	7.0%	1.55
CSc1ccccc1NC(=O)c1cc(CC(C)C)on1	2.0	1.03	i	16.0	6.0%	0.9
Cc1ccc(S(=O)(=O)NC(C)(C)CSc2nnc(N)s2)cc1	12.0	1.02	i	3.0	5.0%	1.08
COc1ncnc2c1oc1nc(C(C)C)c3c(c12)CC(C)(C)OC3	5.0	1.07	i	2.0	2.0%	1.11
CCN(CC)CCN1C(=O)c2ccccc2NC1c1cccc(F)c1 (stereo not given)	10.0	1.04	x	7.0	9.0%	2.07*
O=C(NC1CC1)c1ccc(CS(=O)(=O)c2c(Cl)cccc2Cl)o1	0.0	1.03	i	3.0	1.0%	1.13
CCOc1ccc2[nH]c(=O)c(CN(C(=O)N3CCOCC3)C3CC3)cc2c1	14.0	1.06	x	0.0	7.0%	3.77*
COc1ccc(NC(=O)c2ccco2)cc1NC(=O)c1ccc(C)cc1	27.0*	1.04	i	0.0	9.0%	1.06
Cc1cc(C)c2cc(CN(CCO)C(=O)Nc3ccc(F)cc3)c(=O)[nH]c2c1	6.0	1	i	8.0	5.0%	1.16
Cc1csc2nc3ccccc3c(=O)n12	4.0	1	i	5.0	6.0%	2.02*
COc1ccc(-c2ccc(-c3noc(-c4cccs4)n3)c(OC)n2)cc1	1.0	1.04	x	6.0	2.0%	3*
Cn1c(=O)n(Cc2ccccc2)c(=O)c2c1nc(NCC1CCCO1)n2Cc1ccccc1 (stereo not given)	4.0	0.99	i	0.0	2.0%	1.03
Nc1nc2n(n1)C(c1c(F)cccc1Cl)CC(c1ccc(F)cc1)N2 (stereo not given)	0.0	0.99	i	2.0	2.0%	1.07
CN(C)S(=O)(=O)c1ccc(N2CCOCC2)nc1	8.0	1.04	i	6.0	8.0%	1.14
CCOc1ccc(Nc2nc(Cc3nnc(SCC(N)=O)o3)cs2)cc1	28.0*	1	i	2.0	5.0%	1.03
CN(C)C(=O)COc1ccc2ccc(=O)oc2c1	4.0	1.05	x	7.0	6.0%	2.16*
Cc1ccc2[nH]c3c(N4CCOCC4)ncnc3c2c1	0.0	1.02	x	2.0	2.0%	2.48*
CC(C)OCCCn1c(-c2ccco2)nc2nc3ccccc3nc21	7.0	1.13	x	8.0	8.0%	3.76*
Cc1ccccc1Cc1c(C)nc2c(C(=O)N3CCN(Cc4ccc5c(c4)OCO5)CC3)cnn2c1C	14.0	1	+	0.0	8.0%	2.26*
O=c1c2ccccc2c(/C=N/n2cnnc2)c(O)n1-c1ccccc1F	14.0	1.04	i	9.0	13.0%	2.97*
COc1ccc(CCn2c(N)c(C(=O)NCc3ccco3)c3nc4ccccc4nc32)cc1OC	3.0	1.01	x	10.0	7.0%	3.65*
COc1ccc(S(=O)(=O)N(C)CC(=O)NCc2cccnc2)cc1	0.0	1.05	i	8.0	3.0%	1.11
Cc1ccc(C2C3=C(CC(C)(C)CC3=O)Nc3[nH]c(=S)[nH]c(=O)c32)cc1 (stereo not given)	18.0	1.06	i	13.0	12.0%	1.13
CCN(CC)CCNC(=O)c1cc2c(-c3ccc(Cl)cc3)nn(C)c2s1	2.0	1.1	x	7.0	5.0%	2.15*
CCN(CC)S(=O)(=O)c1ccc2c(c1)c(=O)c(C(=O)N1CCOCC1)cn2C	12.0	1.02	i	4.0	6.0%	0.99
Cc1cc2n(n1)C(c1ccc3c(c1)OCO3)Nc1ccccc1-2 (stereo not given)	1.0	1.02	i	4.0	3.0%	2.28*
O=C(CN1C(=O)c2ccccc2C1=O)Nc1ccc(-c2nc3ccccc3o2)cc1	12.0	1.08	i	3.0	5.0%	1.16
O=S(=O)(c1ccccc1)N1CCN(c2ncnc3sc(-c4ccccc4)cc23)CC1	2.0	1.09	x	1.0	2.0%	5.16*
